“And” between values parts separate entries of the source, which are not always exact repeats. Equal entries are not always repeated. Records with an inconclusive call do not appear. Some structures have more than one record in an assay (separate samples or runs), and their calls can disagree. The source made the active and inactive calls. Calls follow the shape of the dose curve; as a rule, active = well fitted inhibition curve with a large enough effect; inconclusive = small, poorly fitted or top-dose-only effect; inactive = flat fitted curve, though single readings scatter.
Legend:
[1] = test system: CRL-7250; experiment: Cytotoxic Profiling of Annotated Libraries Using Quantitative High-Throughput Screening (AID 1296008); details: Five cell lines viability, CellTiter-Glo ATP luminescence, 48-72 h; max response: active compounds read low
Procedure, shortened: (§1)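 Compounds were pin-transferred onto cells and incubated 48 or 72 hr at 37 degree Celsius, 95% humidity. CellTiter-Glo was added, plates sat 10 min at room temperature, then ATP-coupled luminescence was imaged as the viability read-out.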

[2] = test system: HEK293; experiment: as above; details: Five cell lines viability, CellTiter-Glo ATP luminescence, 48-72 h; max response: active compounds read low
Procedure, shortened: as §1

[3] = test system: HaCat; experiment: as above; details: Five cell lines viability, CellTiter-Glo ATP luminescence, 48-72 h; max response: active compounds read low
Procedure, shortened: as §1

[4] = test system: KB-3-1; experiment: as above; details: Five cell lines viability, CellTiter-Glo ATP luminescence, 48-72 h; max response: active compounds read low
Procedure, shortened: as §1

[5] = test system: NIH3T3; experiment: as above; details: Five cell lines viability, CellTiter-Glo ATP luminescence, 48-72 h; max response: active compounds read low
Procedure, shortened: as §1

[6] = test system: MKL-1; experiment: qHTS assay to identify novel small-molecules to repurpose for Merkel cell carcinoma treatment (AID 1296009); details: MCC and control cell lines, CellTiter-Glo viability, 72 h; series mostly up to 46 µM
Procedure, shortened: (§2)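 Cells exposed to NPC (8-point) and MIPE (11-point) compound dilutions for 72 hr at 37 degree celsius; viability read by CellTiter-Glo luminescence, normalized to no-cell and DMSO in-plate controls.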

[7] = test system: MKL-2; experiment: as above; details: MCC and control cell lines, CellTiter-Glo viability, 72 h; series mostly up to 46 µM
Procedure, shortened: as §2

[8] = test system: HEK293T; experiment: as above; details: MCC and control cell lines, CellTiter-Glo viability, 72 h; at 44.8 µM (top of the series) unless noted
Procedure, shortened: as §2

[9] = test system: MCC-13; experiment: as above; details: MCC and control cell lines, CellTiter-Glo viability, 72 h; series mostly up to 46 µM
Procedure, shortened: as §2

[10] = test system: HACAT; experiment: as above; details: MCC and control cell lines, CellTiter-Glo viability, 72 h; series mostly up to 44.8 µM
Procedure, shortened: as §2

[11] = test system: MCC-26; experiment: as above; details: MCC and control cell lines, CellTiter-Glo viability, 72 h; series mostly up to 46 µM
Procedure, shortened: as §2

[12] = test system: NIH3T3; experiment: as above; details: MCC and control cell lines, CellTiter-Glo viability, 72 h; at 44.8 µM (top of the series) unless noted
Procedure, shortened: as §2
% is scaled to controls: 0 for no effect and ±100 for the full control effect; potency is read from the fitted curve at half-maximal effect.
Also: nearly all actives have a fitted effect of over 60% in size.

COc1cc(-c2nn(C3CCC(N4CCN(C(C)=O)CC4)CC3)c3ncnc(N)c23)ccc1NC(=O)c1cc2ccccc2n1C (stereo not given)
inactive: max response [1] -38.4% | max response [2] -12.7% | max response [3] -22.8% | max response [4] -0.49% | max response [5] -32.1% and -29.8% | Potency [7]
active: Potency [3] 3.66 µM | Potency [4] 20.6 µM | Potency [6] 3.72 µM

CNC(=O)c1ccc(-c2cnc3ncc(Cc4ccc5ncccc5c4)n3n2)cc1F
inactive: max response [1] -2.64% | outcome [1] | outcome [2] | max response [3] -3.74% and -10.2% | max response [4] 3.93% and 3.42% | max response [5] -7.6% and -25.4% | outcome [8] | Potency [9] | Potency [6] | Potency [7]

O=C(O)CCCc1c[nH]c2ccccc12
inactive: max response [1] -4.82% | outcome [1] | max response [2] -0.171% and -7.8% | max response [3] 4.3% and 3.03% | max response [4] 0.51% | outcome [4] | max response [5] -1.55% and 2.66% | Potency [9] | Potency [6] | Potency [7]

NC(=O)c1c(OCc2c(F)cc(Br)cc2F)nsc1NC(=O)NCCCCN1CCCC1
inactive: outcome [3] | Potency [10] | Potency [6] | Potency [7]
active: Potency [1] 4.69 µM and 8.2 µM | Potency [2] 14.8 µM | Potency [3] 26.4 µM | Potency [4] 9.35 µM | Potency [5] 235 nM and 2.06 µM

Cn1c(CNc2ccc(C(=N)N)cc2)nc2cc(C(=O)N(CCC(=O)O)c3ccccn3)ccc21
active: Potency [1] 7.24 µM
inactive: max response [1] -5.55% | max response [2] -4.52% | max response [3] -0.657% and -2.49% | max response [4] -2.52% | outcome [4] | outcome [5] | Potency [9] | Potency [11] | Potency [6] | Potency [7] | outcome [12] inactive [at 17.4 µM]

Cc1ccc(CN2CCNCC2)cc1NC(=O)CNc1ccc(F)c(F)c1
inactive: outcome [1] | max response [2] -5.99% | outcome [2] | outcome [3] | max response [4] 4% | outcome [4] | max response [5] -3.35% and 3.71% | Potency [10] | outcome [8] | Potency [9] | Potency [6] | Potency [7]

CC(C)CC(=O)Nc1n[nH]c2c1CN(C(=O)C1CCN(C)CC1)C2(C)C
inactive: max response [1] -90.6% | Potency [9]
active: Potency [1] 1.48 µM | Potency [2] 372 nM and 326 nM | Potency [3] 9.35 µM and 2.31 µM | Potency [4] 2.35 µM and 2.91 µM | Potency [5] 16.6 µM | Potency [7] 2.64 µM

O=C(CCCCCCC(=O)Nc1ccc([C@H]2O[C@@H](CSc3nc(-c4ccccc4)c(-c4ccccc4)o3)C[C@@H](c3ccc(CO)cc3)O2)cc1)NO
active: Potency [1] 18.7 µM | Potency [3] 20.9 µM | Potency [4] 11.8 µM | Potency [11] 23.5 µM | Potency [6] 8.33 µM | Potency [7] 8.33 µM
inactive: max response [1] -17.1% | outcome [3] | max response [5] -17.5% | Potency [10]

CCOc1ccccc1OCCNC(C)Cc1ccc(OC)c(S(N)(=O)=O)c1 (stereo not given)
inactive: max response [1] 3.17% | outcome [1] | max response [2] -25.2% | max response [3] -9.05% | outcome [3] | max response [4] 7.71% | outcome [4] | max response [5] -0.288% | outcome [5] | Potency [10] | Potency [9] | Potency [11] | Potency [6] | Potency [7] | outcome [12]

CN(C)c1nc(Cc2ccc(NC(=O)c3ccc4ccccc4c3)cc2)nc(Cl)c1CC(=O)O
inactive: max response [1] 0.957% and -5.82% | max response [2] -6.45% | outcome [2] | max response [3] 3.96% | outcome [3] | outcome [4] | max response [5] 2.84% and 3.57% | Potency [10] | outcome [8] | Potency [9] | Potency [11] | Potency [6] | Potency [7]

CNC(=O)CN1CCC(Oc2cc3c(Nc4cccc(Cl)c4F)ncnc3cc2OC)CC1
active: Potency [3] 0.58 µM | Potency [5] 26.4 µM and 16.4 µM | Potency [9] 3.32 µM | Potency [11] 2.64 µM
inactive: max response [1] -5.68% and -4.5% | max response [2] 1% and -0.0643% | max response [3] -148% | max response [4] 4.62% and 3.88% | Potency [7]

Cc1c(Cn2c(C)nc3c(C(=O)O)cc(N4CCOCC4)cc32)cccc1C(F)(F)F
inactive: max response [1] -5.25% | max response [2] -8.46% | outcome [2] | outcome [3] | max response [4] 6.95% | outcome [4] | max response [5] 3.21% and -3.58% | Potency [10] | outcome [8] | Potency [9] | Potency [6] | Potency [7]

O=c1c2ccccc2nc2n1CCc1c-2[nH]c2ccccc12
inactive: max response [1] 3.31% | max response [2] -12.5% | max response [3] -7.58% | outcome [3] | max response [4] 4.3% and 8.09% | max response [5] 0.849% and 0.542% | Potency [10] | Potency [9] | Potency [11] | Potency [6] | Potency [7]

CCCNC(=O)Nc1ccc(Oc2ncnc3cc(OC)c(OC)cc23)cc1Cl
inactive: max response [1] -26.7% and 2.06% | max response [2] -15.3% | outcome [2] | max response [3] 0.131% and 2.87% | max response [4] 4.92% | max response [5] -7.41% and 0.662% | outcome [8] | Potency [9] | Potency [11] | Potency [6] | Potency [7]

COc1ccc2c(c1)CC[C@@H](CN(C)CC(=O)O)[C@H]2c1ccccc1
active: Potency [2] 2.64 µM | Potency [4] 3.32 µM | Potency [5] 7.43 µM
inactive: max response [1] -2.88% | max response [2] 2.06% | max response [3] 0.39% | max response [4] 2.76% | outcome [5] | outcome [12]

C1Cc2[nH]nc(-c3nn[nH]n3)c2C1
inactive: max response [1] -5.71% and 4.92% | max response [2] 2.99% | outcome [2] | max response [3] -5.07% | outcome [3] | max response [4] 5.58% | outcome [4] | outcome [5] | Potency [10] | outcome [8] | Potency [9] | Potency [6] | Potency [7] | outcome [12]

CCNC(=O)Nc1ccc2ncc(Nc3ccc(C)cc3)nc2n1
inactive: max response [1] -2.45% | outcome [1] | max response [2] 1.18% and 1.8% | max response [3] -7.35% and 2.38% | max response [4] -0.0839% | outcome [4] | max response [5] 4.76% and -10.1% | Potency [9]

c1ccc2c(CCNc3ccc(Nc4ccncc4)cc3)c[nH]c2c1
inactive: max response [3] 2.65%
active: Potency [1] 10.5 µM | Potency [2] 1.05 µM and 2.31 µM | Potency [3] 11.8 µM | Potency [4] 23.5 µM | Potency [5] 16.6 µM and 11.6 µM | Potency [9] 20.9 µM | Potency [6] 9.35 µM | Potency [7] 5.9 µM

CN(C)CC(C)(C)CNc1nn2c(-c3ccccc3)nnc2cc1C1CCC1
active: Potency [2] 4.18 µM | Potency [6] 0.935 µM
inactive: max response [1] -13.8% | outcome [1] | outcome [2] | max response [3] -29.4% and -5.55% | max response [4] 9% | outcome [4] | max response [5] -0.774% | outcome [8] | Potency [9] | Potency [11]

O=C(c1cncc(Br)c1)N1CCC(N2CCCC2)CC1
inactive: max response [1] -7.35% | outcome [1] | max response [2] 2.69% and -9.71% | max response [3] 2.29% and 3.12% | max response [4] 1.64% | outcome [4] | max response [5] 4.3% and 2.16% | Potency [9] | Potency [11] | Potency [6] | Potency [7]

Nc1nc(NCCNc2ncc(-n3ccnc3)c(-c3ccc(Cl)cc3Cl)n2)ccc1[N+](=O)[O-]
active: Potency [1] 5.8 µM | Potency [4] 20.6 µM
inactive: max response [1] -3.28% | max response [2] 4.96% | outcome [3] | outcome [4] | max response [5] 4.08% | outcome [5] | Potency [10] | Potency [9] | Potency [11] | Potency [6] | Potency [7] | outcome [12]

Clc1ccc2ncc(-c3cccc(NC4CNC4)n3)n2c1
active: Potency [2] 18.7 µM
inactive: outcome [1] | outcome [2] | outcome [3] | outcome [4] | outcome [5] | Potency [10] | outcome [8] | Potency [9] | Potency [11] | Potency [7] | outcome [12]

Cc1cc(Nc2ncnc3ccc(-c4ccc(CNCCS(C)(=O)=O)o4)cc23)ccc1Oc1ccn2ncnc2c1
active: Potency [1] 3.32 µM and 23.1 µM | Potency [2] 4.18 µM | Potency [4] 11.8 µM | Potency [6] 14.8 µM | Potency [7] 18.7 µM
inactive: max response [2] -117% | max response [3] -107% | max response [4] -26.8% | max response [5] -81.1% | Potency [9] | Potency [11]

Clc1cccc(-c2nnnn2Cc2cccnc2)c1Cl
active: Potency [2] 26.4 µM
inactive: max response [1] -2.93% | max response [2] -0.348% | max response [3] 3% and -9.84% | outcome [4] | max response [5] -9.84% and -14.4% | Potency [9] | Potency [11] | Potency [6] | Potency [7]

O=C1CCC[C@@H]2[C@H]3CCC[N+]4([O-])CCC[C@@H](CN12)[C@@H]34 (stereo not given in full)
inactive: max response [1] 2.61% | outcome [1] | max response [2] 0.171% | max response [3] 2.01% | outcome [3] | max response [4] -0.364% and 8.14% | max response [5] -2.91% | outcome [5] | Potency [10] | Potency [9] | Potency [11] | Potency [6] | Potency [7] | outcome [12]
